High-throughput results as filed in PubChem.
TDP1 cell noCPT – qHTS for Inhibitors of human tyrosyl-DNA phosphodiesterase 1 (TDP1): qHTS in cells in absence of CPT; Potency, µM (top dose mostly 46.2 µM), inactives show top-dose activity change, negative = growth inhibition, usual class: inhibitors; DT40 Tdp1-/- hTDP1 cells, no CPT, ATP luminescence, 48 h; 15% of 420,000 active; note: potency is the fitted concentration of half-maximal effect; % is set by controls: 0 for no effect and ±100 for the full control effect; nearly all actives have a fitted effect of over 55% in size
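Camptothecin absent (DMSO only). Human TDP1-complemented DT40 knockout cells, 400 cells/well, 37 °C for minimum 48 hr; ATP measured via CellTiter-Glo, 30 min dark incubation, luminescence.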
TDP1 cell CPT – qHTS for Inhibitors of human tyrosyl-DNA phosphodiesterase 1 (TDP1): qHTS in cells in presence of CPT | 12% of 420,000 active | chicken DT40 Tdp1-/-;hTDP1 cells + 20 nM CPT, ATP luminescence, 48 h | Potency, µM (highest dose often 46.2 µM), for inactives: at the highest dose activity change, negative = growth inhibition, hits mostly inhibitors; note: potency is the fitted concentration of half-maximal effect; % is set by controls: 0 for no effect and ±100 for the full control effect; nearly all actives have a fitted effect of over 55% in size
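Cell growth measured by CellTiter-Glo luminescence after a minimum 48 h, 37 C compound exposure with 20 nM CPT in Tdp1-knockout DT40 cells stably expressing hTDP1, seeded 400/well; qHTS titration format.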
HepG2 viability – qHTS for Inhibitors of TGF-b: Cytotox Counterscreen. Potency, µM (top dose mostly 46.1 µM), inactives show top-dose activity change, negative = cytotoxicity, actives largely listed as cytotoxic. HepG2 CAGA-GFP viability, ATP luminescence, 18 h. 0.76% of 410,000 active; note: potency is the fitted concentration of half-maximal effect
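CellTiter-Glo luminescence gave cytotoxicity after 18 hours at 37 degrees C. The cells were HepG2 CAGA-GFP in 1% FBS DMEM, stimulated with 500 pg/mL TGF-beta after compound addition. %Activity was normalised to no-cell wells (complete cell-killing) and DMSO (no toxicity), and curves were fitted and classified.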
IL1B secr inh – qHTS for Inhibitors of Inflammasome Signaling: IL-1-beta AlphaLISA Primary Screen | THP-1 LPS/ATP IL-1B secretion, AlphaLISA, 16 h; stronger effect = lower value | activity change, % at 57.5 µM | 4.7% of 360,000 active; in the data active = activity change below about -50%; inconclusive = mostly about -30% to -49%; note: % is set by controls: 0 for no effect and ±100 for the full control effect
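Secreted IL-1B measured by AlphaLISA bead assay after 16 h compound exposure of THP-1 cells; compounds (final up to 57.5 uM) added 1 h before LPS (250 ng/mL) and ATP (1.25 mM) stimulation; lower signal means less secretion.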
TGFb inhibitor – qHTS for Inhibitors of TGF-b; 1.2% of 410,000 active; HepG2 CAGA-GFP TGF-b/SMAD3 reporter, GFP fluorescence, 18 h; TGF-beta stimulated, 500 pg/mL final; Potency, µM (titrated, usually from 46.1 µM), without a hit: at the top dose activity, negative = inhibition, usual class: inhibitors; AID 588855, 2011; note: potency is the fitted concentration of half-maximal effect; % is set by controls: 0 for no effect and ±100 for the full control effect; nearly all actives have a fitted effect of over 65% in size
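Inhibition was scored as loss of TGF-beta-induced (500 pg/mL final, 18 hours, 37 degrees C) GFP in HEPG2 cells carrying a CAGA-GFP reporter, in DMEM with 1% FBS. Well GFP was summed per cell; Activity was normalised to unstimulated and stimulated DMSO wells, then concentration-response fitting.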
TDP1 block – qHTS Assay for Inhibitors of Tyrosyl-DNA Phosphodiesterase (TDP1). recombinant TDP1, AlphaScreen DNA substrate cleavage. Potency, µM (doses to about 130 µM), for inactives: at the top dose activity change, negative = inhibition, usual class: inhibitors. 0.28% of 350,000 active. AID 485290, 2010; note: potency is the fitted concentration of half-maximal effect; % is set by controls: 0 for no effect and ±100 for the full control effect; nearly all actives have a fitted effect of over 40% in size
Target sequence (Q9NUW8 whole entry, looked up): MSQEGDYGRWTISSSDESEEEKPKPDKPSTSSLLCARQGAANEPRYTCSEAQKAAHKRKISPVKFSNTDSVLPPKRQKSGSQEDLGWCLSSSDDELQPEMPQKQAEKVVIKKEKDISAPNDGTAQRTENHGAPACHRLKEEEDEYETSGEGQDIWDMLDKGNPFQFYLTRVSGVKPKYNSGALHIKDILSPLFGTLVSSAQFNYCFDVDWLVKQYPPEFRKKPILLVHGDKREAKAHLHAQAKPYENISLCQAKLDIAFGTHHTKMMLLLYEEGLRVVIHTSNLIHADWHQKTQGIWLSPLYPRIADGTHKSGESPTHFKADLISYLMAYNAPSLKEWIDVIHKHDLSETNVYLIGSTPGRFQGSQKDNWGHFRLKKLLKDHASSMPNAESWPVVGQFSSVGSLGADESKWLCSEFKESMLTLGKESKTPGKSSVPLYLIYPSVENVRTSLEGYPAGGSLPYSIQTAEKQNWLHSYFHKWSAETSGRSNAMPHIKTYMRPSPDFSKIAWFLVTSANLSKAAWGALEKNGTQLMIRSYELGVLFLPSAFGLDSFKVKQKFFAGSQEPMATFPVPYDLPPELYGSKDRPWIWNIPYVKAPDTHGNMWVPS
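Here, a 5' biotin and 3' phosphotyrosine-FITC DNA oligonucleotide reports Tdp1 activity: intact substrate bridges AlphaScreen beads, while cleavage leaves a 3' phosphate and drops signal. All incubations at room temperature.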
* marks the source's active call; other numbers are inactive results; ? = inconclusive; . = no result shown; ! = not active in a repeat; [ ] = dose if it differs, or a comment. This is a sample that favours compounds with a hit; in the whole collection about 18% have one here. Unless noted, calls come from the whole dose curve; as a rule, active = well fitted curve in the direction sought with a large enough effect; inconclusive = small, poorly fitted or top-dose-only effect, or another doubt; inactive = no such curve, though single readings can be large; an effect the other way counts as inactive or inconclusive.

SMILES	TDP1 cell noCPT	TDP1 cell CPT	HepG2 viability	IL1B secr inh	TGFb inhibitor	TDP1 block
Cc1ccc(Sc2ccc(/C=C3/C(=O)NN(c4ccccc4)C3=O)o2)cc1	16.4µM*	?	3.9%	-24.2	5.2%	7.5%
Cc1cccc(NC(=O)NCCOCCn2c(=O)oc3ccccc32)c1C	-27.0%	?	-21.2%	.	-26.7%	4.7%
CCCCCCCCCCCCCCCC(O)C[N+](C)(C)CCO (stereo not drawn)	3.26µM*	5.17µM*	-99.6%	-75.9*	?	.
Cc1cccc(N2C(=O)CC(N3CCN(c4cccc(C(F)(F)F)c4)CC3)C2=O)c1 (stereo not drawn)	-5.7%	-7.4%	1.1%	-0.8	2.4%	2.3%
CC(C)(C)c1ccc(C(=O)Nc2ccc(C(=O)OCc3cc(=O)n4ccsc4n3)cc2)cc1	20.6µM*	20.6µM*	-40.8%	.	-5.9%	-6.2%
C=CCn1c(=S)[nH]c2scc(-c3ccc(C)o3)c2c1=O	10.3µM*	?	-0.8%	46.1	23.8%	10.7%
CC(C)(C)C(=O)COC(=O)c1ccc(N)c([N+](=O)[O-])c1	9.3%	18.4%	-21.4%	16.7	12.5%	8.9%
CC(NC(=O)c1ccco1)c1nc(-c2ccccc2)no1 (stereo not drawn)	-27.4%	-11.2%	-5.5%	-4.8	-0.2%	-4.7%
CCCCCC(=O)N1C[C@H](O)[C@@H](n2cc(-c3ccc(F)cc3)nn2)C[C@@H]1c1ccc(Cl)cc1	18.4µM*	18.4µM*	-35.6%	?	?	.
CCC(CC)C(=O)Nc1cccc(-c2nc3ccccc3o2)c1	16.4µM*	?	1.4%	-23.3	-16.7%	0.0%
CCOc1ccc2nc(N3CCC(C(=O)N4CCN(C(=O)c5ccco5)CC4)CC3)sc2c1	23.1µM*	?	-15.5%	1.5	-26.7%	5.3%
CCOc1ccccc1CNC(=O)C1CCN(c2nnc(C)c3c(C)n(-c4ccc(C)cc4)nc23)CC1	13µM*	5.8µM*	10µM*!	-96.2*	11.2µM*	-0.2%
Cc1scc(CN2CCN(c3ccccc3F)CC2)c1C	?	-27.4%	0.3%	.	-21.8%	5.1%
COC(=O)[C@@]12C[C@@H](CC(=O)N3CCN(C(=O)c4ccco4)CC3)C(=O)N(Cc3ccccc3)C1=CCC(C)(C)C2	14.6µM*	?	.	-4.8	.	.
Cc1nc(CNC(=O)CC2C(=O)NCCN2Cc2ccc(F)cc2)cs1 (stereo not drawn)	-3.0%	-3.0%	15.7%	-4.3	?	5.9%
O=C(NCCc1ccccc1)Nc1cccc(Cl)c1	?	16.4µM*	-19.4%	-16.0	-6.1%	0.0%
COc1ncccc1C(=O)N1CCOc2ccc(C(O)C(c3ccccc3)c3ccccc3)cc2C1 (stereo not drawn)	?	-5.3%[9.04 µM]	.	.	.	.
CCC1(C)N=C(N)Nc2nc3cc(C)c(C)cc3n21 (stereo not drawn)	9.2µM*	9.2µM*	-6.2%	-4.8	-3.8%	4.1%
Cc1ccccc1N/N=C/c1sc(=O)n(Cc2cccc(C(=O)O)c2)c1Cl	20.6µM*	?	4.5%	-15.5	-18.6%	.
CC(=O)NCCn1c(SCc2ccc(C)cc2)nc2ccccc2c1=O	20.6µM*	23.1µM*	-28.1%	-18.8	?	1.9%
CCCCn1nnnc1C(c1cc2ccccc2o1)N(CCC#N)Cc1ccccc1 (stereo not drawn)	?	16.4µM*	.	-17.4	.	.
COc1ccc2[nH]c(-c3ccc(C)cc3)cc(=O)c2c1	16.4µM*	13µM*	-9.2%	37.8	0.7%	2.6%
Nc1nc(=S)c2ncn(C3OC(CO)CC3O)c2[nH]1 (stereo not drawn)	11.6µM*	-18.5%	-55.1%	48.6	?	.
Fc1ccc(Nc2cccc3nccnc23)cc1	1.6%	-4.6%	-4.8%	16.6	-11.0%	5.8%
